High-throughput results (PubChem BioAssay)
B2AR ag – agonists of human beta-2 adrenergic receptor inducing internalization | P07550 | hit rate 0.43% among 340,000 | Am2.2-beta2AR cells, FAP receptor internalization, flow cytometry | AID 504454 | response, % (concentration not given with the values);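 active = response above a set limit, near 3 SD of response in nonfluorescent compounds, cut at about 42% in these data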
Target sequence (P07550 whole entry, looked up): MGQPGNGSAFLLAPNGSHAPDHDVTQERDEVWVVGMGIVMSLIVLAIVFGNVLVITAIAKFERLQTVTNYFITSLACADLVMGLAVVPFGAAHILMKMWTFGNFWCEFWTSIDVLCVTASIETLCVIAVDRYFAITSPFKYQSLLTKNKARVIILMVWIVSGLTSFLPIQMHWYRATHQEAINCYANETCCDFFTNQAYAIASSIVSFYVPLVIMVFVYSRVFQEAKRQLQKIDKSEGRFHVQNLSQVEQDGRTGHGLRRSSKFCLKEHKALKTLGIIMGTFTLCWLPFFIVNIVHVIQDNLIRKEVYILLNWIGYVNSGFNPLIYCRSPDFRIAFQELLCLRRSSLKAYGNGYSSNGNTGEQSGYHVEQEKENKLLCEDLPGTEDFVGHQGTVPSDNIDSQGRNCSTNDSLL
MITF TRPM1 inh – inhibitors of MITF-driven TRPM1 promoter in melanoma cells; hit rate 0.83% among 330,000; SK-MEL-5 TRPM1 promoter luciferase, 24 h; AID 488899; inhibition, % at 12.5 µM;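 active = mean inhibition across replicates of 60% or more, whatever share of single replicates reaches that level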
CF NFkB block – inhibitors of cystic fibrosis induced NF-kB; KKLEB NF-kB-GFP reporter, PAF-induced, GFP fluorescence overnight; inhibition, % at 5 µM; hit rate 0.86% among 360,000;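 active = at least 50% inhibition at 5 µM, scaled per plate between neutral and stimulator controls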;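 also: PAF is a Pseudomonas aeruginosa culture filtrate used as stimulus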
KKLEB tox – counter-screen for CF NF-kB inhibitors: cytotoxicity; KKLEB CF airway cells viability, ATPlite luminescence, overnight; active compounds read low; cells stimulated with P. aeruginosa culture filtrate; activity change (cytotoxicity), % at 5 µM; hit rate 0.36% among 360,000; AID 602141;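 active = corrected activity change at or below -50% at 5 µM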
HIF-2a block – HIF-2a inhibition; AID 624352; inhibition, % at 18.8 µM; hit rate 0.72% among 360,000; 786-0 RCC cells HIF-2a reporter, luciferase luminescence, overnight;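 active = inhibition of the luminescence signal of 40% or more relative to plate controls, in a single-dose primary screen at 18.75 µM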
Peg3 prom inh-1 – reduces Peg3 promoter-driven luciferase expression in HeLa; hit rate 1.7% among 360,000; HeLa PEG-Prom luciferase reporter, luminescence, overnight; inhibition, % at 20 µM;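 active = inhibition of at least 50% at 20 µM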
Peg3 prom inh-2 – Peg3 promoter inhibition confirmation; HeLa PEG-Prom luciferase reporter, luminescence, overnight; hit rate 84% among 1,300; inhibition, % at 20 µM; shares compounds with Peg3 prom inh-1;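 active = at 20 µM dose, 40% or more inhibition averaged across four replicates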
Of the large screens only hits and unclear results are named; the others gave an inactive call (follow-up assays come after a bar, where shown). Only some compounds are listed: those with a hit (about 2.8% of all), similar ones and a draw of the others.

CC1(C)Cc2nc3sc4c(N(CCO)CCO)ncnc4c3cc2CO1	none
CCOC(=O)c1ccc(S(=O)(=O)N2CCC(C(=O)NCC3COc4ccccc4O3)CC2)cc1 (stereo not drawn)	none (no result: B2AR ag, MITF TRPM1 inh)
O=C1NC[C@H](CCCCN2C[C@H](Cc3ccc(O)cc3)N(CCc3ccc(O)cc3)C(=O)C2=O)N(CCc2ccc(O)cc2)C1=O	none (no result: B2AR ag, MITF TRPM1 inh, CF NFkB block, KKLEB tox, Peg3 prom inh-1)
Cc1ccc(-c2cc3c(nn2)-c2ccccc2C3=O)cc1	MITF TRPM1 inh 78, KKLEB tox -75, Peg3 prom inh-1 76 | Peg3 prom inh-2 67
O=C(CCCCCn1c(=O)[nH]c2ccsc2c1=O)NCc1cccs1	none
COc1ccc(/C=C2\SC(=S)N(CCC(=O)N(CCO)Cc3ccccc3)C2=O)cc1OC	Peg3 prom inh-1 78 | Peg3 prom inh-2 inactive
CCOC(=O)[C@]12CCC=C1N(Cc1ccc3c(c1)OCO3)C(=O)[C@H](CC(=O)N1CCOCC1)C2	none (no result: B2AR ag, MITF TRPM1 inh, CF NFkB block, KKLEB tox, Peg3 prom inh-1)
NC(=O)SCC(=O)Nc1ccc(Cl)c(Cl)c1	Peg3 prom inh-1 66 | Peg3 prom inh-2 inactive
Fc1cccc(Cl)c1C1SCc2nc3ccccc3n21 (stereo not drawn)	none (no result: B2AR ag, MITF TRPM1 inh)
CN(C)c1ccc(/C=C/c2nc3ccccc3s2)cc1	MITF TRPM1 inh 77, KKLEB tox -83, HIF-2a block 62, Peg3 prom inh-1 102 | Peg3 prom inh-2 67
COc1ccc(CN2C(=O)CSCC2(C)C(=O)NCc2ccccc2)cc1 (stereo not drawn)	none (no result: B2AR ag, MITF TRPM1 inh, CF NFkB block, KKLEB tox, Peg3 prom inh-1)
Cc1cc(NC(=O)c2cncc(Br)c2)ccc1NC(=O)c1cc2ccccc2o1	MITF TRPM1 inh 65, Peg3 prom inh-1 85 | Peg3 prom inh-2 inactive
CCOc1cccc(/C=N/NC(=S)Nc2cc(S(=O)(=O)N3CCOCC3)ccc2N2CCOCC2)c1O	Peg3 prom inh-1 53 | Peg3 prom inh-2 57
O=C(NCc1ccc(F)cc1)c1cc(-c2ccccn2)nc2ccc(S(=O)(=O)N3CCOCC3)cc12	none (no result: B2AR ag, MITF TRPM1 inh)
O=C(Oc1ccc(/C=N/Nc2ccccc2)cc1)c1ccccc1	none
CN(C)c1ccc(/C=C/c2ccc3ccccc3n2)cc1	MITF TRPM1 inh 72, KKLEB tox -80, HIF-2a block 76, Peg3 prom inh-1 89 | Peg3 prom inh-2 68
COc1ccc2c(C#CCCO)c(-c3ccc(S(C)(=O)=O)cc3)sc2c1	Peg3 prom inh-1 50 | Peg3 prom inh-2 42
CCCCCN1C=CC(=C2C(=O)c3ccccc3C2=O)C=C1	MITF TRPM1 inh 99, KKLEB tox -82, HIF-2a block 88, Peg3 prom inh-1 103 | Peg3 prom inh-2 91
Cc1cc(C)c2nc(NNC(=O)c3ccc(S(=O)(=O)N4CC(C)CC(C)C4)cc3)sc2c1 (stereo not drawn)	B2AR ag 43, MITF TRPM1 inh 69, Peg3 prom inh-1 94 | Peg3 prom inh-2 99
CCOc1ccc2[nH]c3c(NCCc4ccc(OC)c(OC)c4)ncnc3c2c1	Peg3 prom inh-1 66 | Peg3 prom inh-2 65
CC1CCN(c2nc3ccc(C(=O)O)cc3s2)CC1	MITF TRPM1 inh 90, HIF-2a block 89, Peg3 prom inh-1 106 | Peg3 prom inh-2 87
CCCCCCCCOC(=O)c1cc([N+](=O)[O-])c(Sc2ncnc3nc[nH]c23)c([N+](=O)[O-])c1	B2AR ag 99, Peg3 prom inh-1 83 | Peg3 prom inh-2 73
CN1Cc2c(N3CCOCC3)nc3sc(C(=O)c4ccc(Br)cc4)c(N)c3c2CC1(C)C	Peg3 prom inh-1 80 (no result: MITF TRPM1 inh) | Peg3 prom inh-2 97
NC(=O)COc1ccc(S(=O)(=O)N2CCCC2)cc1	none (no result: B2AR ag, MITF TRPM1 inh)
CCCN1C(=O)/C(=C/c2ccc(C)s2)SC1=Nc1ccc(OC)cc1	none
CCC(c1nc2ccccc2[nH]1)N(Cc1cccnc1)C(=O)c1cc(-c2ccccc2)on1 (stereo not drawn)	none (no result: B2AR ag, MITF TRPM1 inh)
COc1ccc(C(=O)N2CCCCC2c2cc(C(=O)Nc3cccc(C#N)c3)no2)cc1 (stereo not drawn)	none (no result: B2AR ag, MITF TRPM1 inh)
COCCNC(=O)C1CCCN(C(=O)c2nc(C)oc2C)CC1 (stereo not drawn)	none (no result: B2AR ag, MITF TRPM1 inh)
Cn1ccc2c(-c3ccc4c(c3)OCCO4)cc3c(c21)C1CCC3C1 (stereo not drawn)	none (no result: B2AR ag, MITF TRPM1 inh)
CCCCn1c(=N)n(CC(=O)c2ccco2)c2ccccc21	none
COc1ccc2sc(-c3ccccc3OC)c(-c3ccc(OC)c(F)c3)c2c1	none
Cc1ccc(C(=O)Nc2cc3ccccc3oc2=O)cc1	MITF TRPM1 inh 91, HIF-2a block 49, Peg3 prom inh-1 90 | Peg3 prom inh-2 62
CN(C)C(CNC(=O)c1sc2ccccc2c1Cl)c1ccco1 (stereo not drawn)	none (no result: B2AR ag, MITF TRPM1 inh)
Cc1ccc(C2=NC(=O)/C(=C/c3cc(O)c(O)c(Br)c3)S2)cc1	Peg3 prom inh-1 67 | Peg3 prom inh-2 67
O=C(NCC(F)(F)F)c1ccc2sc([C@H]3C[C@H](O)[C@@H](CO)O3)nc2c1	none (no result: B2AR ag, MITF TRPM1 inh)
CCCCCCCn1c(=N)n(CC(O)c2ccco2)c2ccccc21 (stereo not drawn)	Peg3 prom inh-1 80 | Peg3 prom inh-2 91
O=C1C(c2ccnc3ccccc23)=C(O)c2ccccc21	Peg3 prom inh-1 88 | Peg3 prom inh-2 inactive
CC1CCN(C(=O)C2CCN(c3ncnc4c3nc3n4CCCCC3)CC2)CC1	none
CC(=O)Nc1ccc(N=Nc2ccccc2)cc1	none
O=C(N/N=C/c1ccc(N2CCOCC2)s1)c1ccc(O)cc1	none (no result: B2AR ag, MITF TRPM1 inh)
CC(C)NC(=O)NC(=O)COC(=O)c1c2c(nc3ccccc13)CCC2	Peg3 prom inh-1 92 | Peg3 prom inh-2 86
CNc1cncc(-c2cccc(C(=O)NC3CC3)c2)n1	none (no result: B2AR ag, MITF TRPM1 inh)
O=C1N=C(N2CCOCC2)S/C1=C\c1ccc(-c2ccccc2Cl)o1	Peg3 prom inh-1 55 | Peg3 prom inh-2 inactive
Cc1cc([N+](=O)[O-])ccc1P(=O)(O)c1ccc([N+](=O)[O-])cc1C	none
Cc1ncc(CO)c(/C=N/Nc2ccc(C(F)(F)F)cn2)c1O	Peg3 prom inh-1 62 | Peg3 prom inh-2 67
Cc1ccc(C)c(CN2CCC(CNC(=O)Nc3ccc(F)c(Cl)c3)CC2)c1	Peg3 prom inh-1 68 | Peg3 prom inh-2 98
CCCn1nc(C(=O)Nc2nc(-c3ccccn3)cs2)c2ccccc2c1=O	Peg3 prom inh-1 70 | Peg3 prom inh-2 62
O=C(CSc1ncccn1)NC(=O)NC1CCCC1	none (no result: B2AR ag, MITF TRPM1 inh)
COc1ccc(S(=O)(=O)NNS(=O)(=O)c2ccc(OC)c(OC)c2)cc1OC	none (no result: B2AR ag, MITF TRPM1 inh)
CN1CCC(N2CCN(C3CN(Cc4cn(Cc5cccc(C(F)(F)F)c5)nn4)S(=O)(=O)C3)CC2)CC1 (stereo not drawn)	none (no result: B2AR ag, MITF TRPM1 inh, CF NFkB block, KKLEB tox, Peg3 prom inh-1)
Cc1cc(C)c2c(N)c3ccccc3nc2n1	MITF TRPM1 inh 66, Peg3 prom inh-1 87 | Peg3 prom inh-2 91
Nc1ccc(-c2nc3ccc(C(=O)O)cc3s2)cc1	MITF TRPM1 inh 115, HIF-2a block 88, Peg3 prom inh-1 101 | Peg3 prom inh-2 94
O=C(COC(=O)c1c2c(nc3ccccc13)/C(=C\c1cccs1)CCC2)Nc1ccccc1	Peg3 prom inh-1 55 | Peg3 prom inh-2 60
